Our source for the growth values is PubChem BioAssay (NCI).

What all share (assay): NCI-60 one-dose screen, 48 h (100 = growth as untreated, 0 = no growth, -100 = all killed)
One test relates to DU-145 prostate. The conditions noted are these: 10 µM.
The next test deals with K-562 leukemia. The conditions noted are these: 10 µM.
For another test, the system named is MALME-3M melanoma. The following applies: 10 µM.
The next test deals with MDA-MB-231 breast. The conditions noted are these: 10 µM.
Another test relates to RXF 393 renal. The conditions noted are these: 10 µM.
Another test concerns SF-268 CNS. The following applies: 10 µM.
The next test concerns SF-539 CNS. The conditions noted are these: 10 µM.
For another test, the system named is UACC-257 melanoma. The conditions noted are these: 10 µM.
For the next test, the system named is M14 melanoma. The conditions noted are these: 10 µM unless noted.
The test system of another test is HCT-15 colon. The conditions noted are these: 10 µM.
Another test concerns HT29 colon. The conditions noted are these: 10 µM.
The test system of a further test is SNB-75 CNS. The following applies: 10 µM.
In a further test the test system is SNB-19 CNS. The following applies: 10 µM.
Another test has as its system U251 CNS. The following applies: 10 µM.
A further test has as its system PC-3 prostate. The conditions noted are these: 10 µM.
In another test the test system is SK-MEL-5 melanoma. The following applies: 10 µM.
The test system of a further test is UACC-62 melanoma.
The subject of the next test is LOX IMVI melanoma. The following applies: 10 µM.
The subject of the next test is SK-MEL-28 melanoma. The following applies: 10 µM.
The subject of the next test is SF-295 CNS. The following applies: 10 µM.

Values joined by “and” are separate entries in the source; they are usually repeats but may differ in a detail not shown here. Identical values can stand only once. This is part of a sample that, as a whole, favours compounds with a hit. Of some 83,000 tested, about 20% had one in any assay.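 Assay: single dose, 48 h. Readout: percent growth (0 = no net growth; negative = cell death). Active: <10.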 A number with no mark means an inactive call. Active and inactive are the calls of the source.

For the compound `Nc1nc(N)c2cc(Sc3ccc4ccccc4c3)ccc2n1`, the growth with DU-145 prostate was 30.5%; in the test with K-562 leukemia, -3.38% (active); with MALME-3M melanoma, 53%; with MDA-MB-231 breast, 40.2%; with RXF 393 renal, 52.7%; in the test on SF-268 CNS, 42.1%. Also, the growth with SF-539 CNS was 33.2%; in the test on UACC-257 melanoma it was 32.9%; in the test with M14 melanoma, 16.4%; in the test on HCT-15 colon, 22.6%; in the test with HT29 colon it was 9.75% (active); in the test with SNB-75 CNS it was 53.5%. Also, the growth in the test with SNB-19 CNS was 35.7%; in the test with U251 CNS, 27.4%; in the test on PC-3 prostate it was 35.6%; with SK-MEL-5 melanoma, 23.4%; in the test on UACC-62 melanoma (10 µM), 27.3%; in the test on LOX IMVI melanoma, 21%. Also, the growth with SK-MEL-28 melanoma is 61.7%.

As to `CCC(=O)Oc1ccc(/C=N/NC(N)=S)nc1`, the growth with DU-145 prostate was 28.4%; with K-562 leukemia it was 47.3%; in the test with MALME-3M melanoma it was 59%; in the test with MDA-MB-231 breast it was 63.4%; in the test on RXF 393 renal, 60.5%; in the test on SF-268 CNS, 25.4%. For the same compound, the growth was 97.4% in the test on SF-295 CNS; 68.1% in the test on UACC-257 melanoma; 9.1% (active) with M14 melanoma; 65% with HCT-15 colon; 60.8% in the test with HT29 colon; 41% in the test with SNB-75 CNS. Further, the growth in the test on SNB-19 CNS is 72.7%; with U251 CNS, 27.3%; in the test on PC-3 prostate it was 54.1%; with SK-MEL-5 melanoma, 31%; in the test with UACC-62 melanoma (10 µM), 7.95% (active); in the test on LOX IMVI melanoma, 18.1%. Further, in the test on SK-MEL-28 melanoma, the growth was 79%.

As to `Cc1cc(O)c2c(c1O)C(=O)C13C(=C2O)C(=O)C2C(O)C1C1C(O)C3C(=O)C3=C(O)c4c(O)cc(C)c(O)c4C(=O)C321` (stereo not drawn), the growth was -6.49% (active) in the test with DU-145 prostate; 9.5% (active) in the test on K-562 leukemia; -2.77% (active) in the test on MALME-3M melanoma; 13.6% in the test on MDA-MB-231 breast; -13.7% (active) with RXF 393 renal; 10.6% in the test on SF-268 CNS. In addition, the growth was -30.2% (active) with SF-295 CNS; -47.2% (active) in the test with SF-539 CNS; 8.71% (active) in the test with UACC-257 melanoma; 16.4% in the test on HCT-15 colon; 3.7% (active) in the test with HT29 colon; 20% in the test on SNB-75 CNS. Further, the growth in the test with SNB-19 CNS is 5.61% (active); in the test with U251 CNS, 12.3%; with PC-3 prostate, 10.3%; in the test with SK-MEL-5 melanoma it was -74.9% (active); with UACC-62 melanoma (10 µM), -48.1% (active); in the test on LOX IMVI melanoma, 7.97% (active). In the test on SK-MEL-28 melanoma, the growth is 9.99% (active).

For `Cc1c(-c2ccccc2)[nH]c2ccccc12`, the growth with DU-145 prostate is 107%; in the test on K-562 leukemia, 110%; with MALME-3M melanoma, 106%; in the test on MDA-MB-231 breast it was 95.1%; in the test with RXF 393 renal it was 109%; in the test on SF-268 CNS it was 104%. For the same compound, the growth is 106% in the test on SF-295 CNS; 99.3% in the test on SF-539 CNS; 112% in the test with UACC-257 melanoma; 143% in the test on M14 melanoma; 106% with HCT-15 colon; 103% in the test on HT29 colon. Further, the growth in the test with SNB-75 CNS is 89.9%; in the test on SNB-19 CNS it was 110%; in the test on U251 CNS, 106%; in the test on PC-3 prostate, 87.8%; with UACC-62 melanoma (10 µM) it was 96.3%; with LOX IMVI melanoma, 81.5%. In the test on SK-MEL-28 melanoma, the growth is 121%.

Regarding `CO[C@@]12[C@H](COC(N)=O)C3=C(C(=O)C(C)=C(N)C3=O)N1C[C@@H]1N[C@@H]12`, the growth in the test with UACC-62 melanoma (25 µM) was -83.6% (active) and -100% (active).

For the compound `COc1cc2c(cc1C[N+](C)(C)CSc1ccccc1)-c1ccccc1CC2`, in the test on UACC-62 melanoma (100 µM), the growth was -96.4% (active) and -92.3% (active).

For `Cc1cc(N=C2C=CC(=[N+](C)C)C=C2)c(N)cc1N`, the growth with DU-145 prostate is 104%; in the test on K-562 leukemia, 57.3%; in the test with MALME-3M melanoma, 106%; with MDA-MB-231 breast, 65.2%; with RXF 393 renal, 96.3%; in the test on SF-268 CNS it was 97.9%. Besides, the growth in the test on SF-295 CNS was 90.8%; in the test with SF-539 CNS it was 89.3%; with UACC-257 melanoma, 103%; with M14 melanoma, 107%; with HCT-15 colon, 109%; in the test on HT29 colon it was 93.8%. Moreover, the growth in the test with SNB-75 CNS was 102%; with SNB-19 CNS, 87.3%; in the test on U251 CNS, 93.2%; in the test with SK-MEL-5 melanoma it was 90%; in the test with UACC-62 melanoma (10 µM) it was 89.8%; in the test with LOX IMVI melanoma, 79%. In addition, the growth in the test on SK-MEL-28 melanoma was 103%.

`C=C(C)[C@@H]1CCc2c(O)c(O)c(=O)cc(C)c2C1`: the growth in the test with UACC-62 melanoma (100 µM) is -52.3% (active) and -85% (active).

Regarding `O=c1[nH]cc(/C=N\Nc2ccccc2)c(=O)[nH]1`, the growth in the test on DU-145 prostate is 74.2%; in the test with K-562 leukemia, 8.14% (active); in the test with MALME-3M melanoma, 84.4%; in the test with MDA-MB-231 breast, 63.9%; in the test on RXF 393 renal, 111%; in the test with SF-268 CNS, 58.5%. Moreover, the growth was 45.5% in the test on SF-295 CNS; 78.4% with UACC-257 melanoma; 50.8% with M14 melanoma; 41.1% with HCT-15 colon; 58.8% in the test with HT29 colon; 102% with SNB-75 CNS. Further, the growth with SNB-19 CNS is 103%; in the test on U251 CNS, 69.6%; with PC-3 prostate, 52.1%; in the test on SK-MEL-5 melanoma, 57.8%; in the test on UACC-62 melanoma (10 µM) it was 7.82% (active); in the test with LOX IMVI melanoma, 45.8%. Also, in the test with SK-MEL-28 melanoma, the growth was 81.5%.

`O=C(CNS(=O)(=O)Cc1ccccc1)NNc1ccccc1`: the growth was 67.2% with DU-145 prostate; 9.47% (active) in the test on K-562 leukemia; 91.3% in the test on MALME-3M melanoma; 120% with RXF 393 renal; 60.1% with SF-268 CNS; 26.2% with SF-295 CNS. Besides, the growth in the test with SF-539 CNS is 61.4%; with UACC-257 melanoma, 84.5%; in the test on M14 melanoma, 31.1%; in the test with HCT-15 colon, 27.8%; with HT29 colon it was 81.5%; with SNB-75 CNS, 76.8%. The growth in the test on SNB-19 CNS was 88.3%; in the test on U251 CNS, 82.7%; in the test on PC-3 prostate it was 63.2%; in the test with SK-MEL-5 melanoma, 47.5%; with UACC-62 melanoma (10 µM) it was 14.9%; in the test on SK-MEL-28 melanoma, 94%.

As for `N#CC(=S)Nc1cccc(Cl)c1`, the growth in the test on UACC-62 melanoma (100 µM) is 1.5% (active) and -86.8% (active).

As for `O=C1c2ccccc2CCC1(Br)Br`, the growth is 21.8% in the test with DU-145 prostate; -13.5% (active) with K-562 leukemia; -45.8% (active) with MALME-3M melanoma; -1.14% (active) in the test on MDA-MB-231 breast; 59.3% in the test on SF-268 CNS; 105% in the test with SF-295 CNS. The growth in the test on SF-539 CNS was 16.9%; in the test with UACC-257 melanoma it was 63%; with M14 melanoma, 5.66% (active); with HCT-15 colon, -57% (active); with HT29 colon, 12%; in the test with SNB-75 CNS it was 56.6%. The growth is 89.4% in the test with SNB-19 CNS, 54.5% in the test with PC-3 prostate, 32.1% with UACC-62 melanoma (10 µM) and 56.5% in the test with SK-MEL-28 melanoma.

For `Clc1c(Cl)c(Cl)c2c(nnn2C2CCCO2)c1Cl` (stereo not drawn), the growth in the test with UACC-62 melanoma (100 µM) is -55.3% (active) and -99.6% (active).
